In experiment [1] the target is Rap guanine nucleotide exchange factor 3 (Homo sapiens) (UniProt O95398). The experiment can be described thus: Confirmatory qHTS for agonist of cAMP-regulated guanine nucleotide exchange factor 3 (EPAC1) (AID 1645881).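 Note: EPAC1 catalysed release of BODIPY-GDP from Rap1B seen as fluorescence loss; 100% = effect of cAMP agonist control; nearly all actives have a fitted effect of over 75% in size.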 For orientation: In qHTS, concentration-response curves come from the screen itself.
Rap guanine nucleotide exchange factor 3 (Homo sapiens), sequence (O95398 whole entry, looked up): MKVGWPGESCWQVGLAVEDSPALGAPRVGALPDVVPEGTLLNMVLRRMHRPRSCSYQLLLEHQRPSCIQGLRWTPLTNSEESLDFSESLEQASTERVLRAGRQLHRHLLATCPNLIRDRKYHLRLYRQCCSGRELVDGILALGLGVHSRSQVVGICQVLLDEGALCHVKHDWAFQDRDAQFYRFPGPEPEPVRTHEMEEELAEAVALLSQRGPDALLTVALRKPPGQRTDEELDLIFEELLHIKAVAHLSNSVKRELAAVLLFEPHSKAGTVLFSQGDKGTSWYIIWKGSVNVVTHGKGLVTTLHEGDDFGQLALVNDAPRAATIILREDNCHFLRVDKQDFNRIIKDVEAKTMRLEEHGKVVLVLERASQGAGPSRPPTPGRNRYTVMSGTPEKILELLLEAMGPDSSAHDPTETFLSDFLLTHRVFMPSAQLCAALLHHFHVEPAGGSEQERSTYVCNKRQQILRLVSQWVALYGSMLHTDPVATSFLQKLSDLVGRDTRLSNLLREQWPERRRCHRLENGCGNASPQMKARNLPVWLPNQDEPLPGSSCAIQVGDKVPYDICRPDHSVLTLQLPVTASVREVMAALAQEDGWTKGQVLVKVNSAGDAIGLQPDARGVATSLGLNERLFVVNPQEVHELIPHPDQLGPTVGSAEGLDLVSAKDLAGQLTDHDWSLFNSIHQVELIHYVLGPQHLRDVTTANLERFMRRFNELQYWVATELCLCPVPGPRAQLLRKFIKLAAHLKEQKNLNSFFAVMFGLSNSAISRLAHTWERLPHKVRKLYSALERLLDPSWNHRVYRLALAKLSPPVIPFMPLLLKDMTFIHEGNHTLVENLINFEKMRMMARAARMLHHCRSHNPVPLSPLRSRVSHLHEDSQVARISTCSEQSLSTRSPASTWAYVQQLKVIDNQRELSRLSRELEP
Experiment [2] can be described thus: qHTS for differential inhibitors of proliferation of Plasmodium falciparum line GB4 (AID 1816).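 Note: parasite growth measured after 72 h incubation; 0% = vehicle DMSO and -100% = reference inhibitor.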 To be noted: Potency: Plasmodium falciparum GB4 proliferation inhibition.
The nature of experiment [3]: qHTS Assay for Modulators of Human Peripheral Myelin Protein 22 (PMP22) Expression/Activity (AID 1967; active = well fitted curve in the direction sought with a large enough effect in the signal ratio; the % refers to the signal ratio;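 note: 0% = untreated cells and 100% end not stated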). In short, it runs like this: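 Mouse MSC80 Schwann line, Pmp22 promoter–CBG68 reporter, EF-alpha–CBR internal control. 24h compound exposure, 37 °C/5% CO2, DMEM + 10% FBS. Readout: corrected green/red luminescence ratio, normalized to untreated cells; concentration-response curves fitted and classified.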

Experiment [4] is described as follows: qHTS profiling of the MIPE4 collection as inhibitors of Plasmodium falciparum (3D7) proliferation (AID 743344; call rule not given here;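 note: scaled between DMSO vehicle wells and 0.29 µM artemisinin as full inhibition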). To be noted: P. falciparum 3D7 in erythrocytes, SYBR Green DNA fluorescence, 72 h; at 28.5 µM (top of the series) unless noted. The procedure, abridged:
(§1)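 Erythrocytes infected with P. falciparum (0.3% parasitemia, 2.5% hematocrit) incubated with compounds 72 h at 37 C, 5% CO2. Lysis with saponin/Triton buffer containing SYBR Green I, overnight at room temperature in the dark; DNA fluorescence (485/535 nm) normalised to 0.29 uM artemisinin and DMSO.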

Experiment [5] in a line: qHTS profiling of the MIPE4 collection as inhibitors of Plasmodium falciparum (DD2) proliferation (AID 743345; call rule not given here). The note with it: P. falciparum Dd2 in erythrocytes, SYBR Green DNA, 72 h; at 28.5 µM (top of the series) unless noted. The procedure, abridged: as §1
Experiment [6] in a line: qHTS profiling of the MIPE4 collection as inhibitors of Plasmodium falciparum (DD2) proliferation (Rep 2) (AID 743346; call rule not given here). The note with it: P. falciparum Dd2 in erythrocytes, SYBR Green DNA, 72 h; at 28.5 µM (top of the series) unless noted. The procedure, abridged:
as §1

Experiment [7] in a line: qHTS profiling of the MIPE4 collection as inhibitors of Plasmodium falciparum (HB3) proliferation (AID 743347; call rule not given here;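 note: plate controls were DMSO vehicle wells for no effect and artemisinin wells for full effect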). To be noted: P. falciparum HB3 in erythrocytes, SYBR Green DNA, 72 h; at 28.5 µM (top of the series) unless noted. In short, it runs like this: as §1
The nature of experiment [8]: qHTS for differential inhibitors of proliferation of Plasmodium falciparum line W2 (AID 1883).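 Note: parasites grown with compound for 72 h before lysis and staining.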 Note: potency is the fitted concentration of half-maximal effect. To be noted: Potency: Plasmodium falciparum W2 proliferation inhibition.
Experiment [9] in a line: Quantitative high throughput screen for delayed death inhibitors of the malarial parasite plastid, 96 hour incubation (AID 488745).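 Note: luciferase-expressing P. falciparum in erythrocytes at 2% hematocrit and 0.1% parasitemia; % is set by controls: 0 for no effect and ±100 for the full control effect; nearly all actives have a fitted effect of over 70% in size.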 In short, it runs like this: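 Infected erythrocytes were added to compound in Albumax-supplemented RPMI 1640 at 0.1% parasitemia and 2% hematocrit (final), incubated 96 h at 37 C under 5% CO2, then luciferase reagent was added and luminescence measured.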

Experiment [10] addresses ATP-dependent 6-phosphofructokinase (Trypanosoma brucei brucei) (UniProt O15648). The experiment can be described thus: qHTS Assay to Find Inhibitors of T. brucei phosphofructokinase: hit validation (AID 492961).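 Note: luminescence reports ADP formed as PFK phosphorylates fructose-6-phosphate with ATP; % is set by controls: 0 for no effect and ±100 for the full control effect.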 The procedure, abridged:
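Inhibition of parasite PFK is measured as reduced ADP formation, quantified via luciferase after ATP depletion. Assay used 0.1 mM ATP, 0.5 mM F6P, 1.25 nM enzyme, 45 min incubation.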

Experiment [11] can be described thus: S16 Schwann cell PMP22 intronic element beta-lactamase assay (AID 624044; calls by dose curve;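 note: 0% = DMSO and -100% = potassium clavulanate positive control; nearly all actives have a fitted effect of over 15% in size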). The procedure, abridged:
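Rat S16 Schwann cells with beta-Lac driven by a PMP22 intronic element, compound-treated 24 h at 37 °C. LiveBLAzer FRET B/G read: 460 nm normalized to potassium clavulanate vs DMSO; 535 nm FRET as viability; concentration-effect curves classified.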

In experiment [12] the test system is 3D7. Put plainly: qHTS profiling for inhibitors of Plasmodium falciparum proliferation (AID 504749). Note: nearly all actives have a fitted effect of over 60% in size. Note: potency is the fitted concentration of half-maximal effect. The note with it: P. falciparum in erythrocytes, SYBR Green DNA, 72 h; series mostly up to 28.7 µM. In short, it runs like this: (§2)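 P. falciparum-infected erythrocytes (0.3% parasitemia, 2.5% hematocrit) incubated with compound 72 h at 37 C, 5% CO2. Parasite DNA detected by SYBR Green after lysis, overnight at room temperature; normalised to 0.29 uM artemisinin and DMSO.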

Experiment [13] deals with CP194. Described as above. The note with it: P. falciparum in erythrocytes, SYBR Green DNA, 72 h; series mostly up to 28.7 µM. The procedure, abridged: as §2
Experiment [14] concerns DIV14. The experiment is described as above. The note with it: P. falciparum in erythrocytes, SYBR Green DNA, 72 h; series mostly up to 28.7 µM. The procedure, abridged: as §2
The test system of experiment [15] is DIV17. The description is as above. The note with it: P. falciparum in erythrocytes, SYBR Green DNA, 72 h; series mostly up to 28.7 µM. In short, it runs like this:
as §2

In experiment [16] the test system is GB4. Described as above. To be noted: P. falciparum in erythrocytes, SYBR Green DNA, 72 h; series mostly up to 28.7 µM. In short, it runs like this:
as §2

Experiment [17] concerns ICS. The description is as above. To be noted: P. falciparum in erythrocytes, SYBR Green DNA, 72 h; series mostly up to 28.7 µM. The procedure, abridged: as §2
The test system of experiment [18] is PC26. The experiment is described as above. The note with it: P. falciparum in erythrocytes, SYBR Green DNA, 72 h; series mostly up to 28.7 µM. The procedure, abridged: as §2
The subject of experiment [19] is PC49. The description is as above. To be noted: P. falciparum in erythrocytes, SYBR Green DNA, 72 h; series mostly up to 28.7 µM. The procedure, abridged: as §2
Experiment [20] deals with W2. The description is as above. The note with it: P. falciparum in erythrocytes, SYBR Green DNA, 72 h; series mostly up to 28.7 µM. The procedure, abridged: as §2

Results filed as inconclusive are left out. Active and inactive are the calls of the source. Unless noted, calls come from the whole dose curve; as a rule, active = well fitted curve in the direction sought with a large enough effect; inconclusive = small, poorly fitted or top-dose-only effect, or another doubt; inactive = no such curve, though single readings can be large; an effect the other way counts as inactive or inconclusive.

ATP-dependent 6-phosphofructokinase (Trypanosoma brucei brucei), sequence (O15648 whole entry, looked up): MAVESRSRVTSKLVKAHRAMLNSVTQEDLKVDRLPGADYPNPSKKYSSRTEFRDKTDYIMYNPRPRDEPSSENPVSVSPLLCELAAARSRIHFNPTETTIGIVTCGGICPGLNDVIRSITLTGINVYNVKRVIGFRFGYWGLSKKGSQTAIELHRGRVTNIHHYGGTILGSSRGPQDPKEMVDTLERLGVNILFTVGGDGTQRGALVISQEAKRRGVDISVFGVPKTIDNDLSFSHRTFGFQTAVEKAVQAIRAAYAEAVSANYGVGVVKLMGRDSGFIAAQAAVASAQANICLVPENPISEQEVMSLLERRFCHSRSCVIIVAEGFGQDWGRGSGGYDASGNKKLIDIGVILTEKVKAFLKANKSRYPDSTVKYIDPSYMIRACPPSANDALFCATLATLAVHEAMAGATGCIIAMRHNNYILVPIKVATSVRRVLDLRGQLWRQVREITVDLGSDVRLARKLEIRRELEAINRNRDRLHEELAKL

`C(=C/c1ccccc1)/CN1CCN(CCOC(c2ccccc2)c2ccccc2)CC1`: the compound was classed as inactive in [1].
As to `C[N+]1(C)CCc2cc3c(cc2C1C1OC(=O)c2c1ccc1c2OCO1)OCO3` (stereo unspecified), the Potency entry in [2] is “inactive”. In experiment [3], the outcome was inactive.
The compound `O=C1CC[C@@]2(O)[C@H]3Cc4ccc(O)c5c4C2(CCN3CC2CC2)[C@H]1O5` came in with a parasite growth, % of DMSO control in experiment [4] of 101%. In experiment [5], the parasite growth remaining, % of DMSO control (lower = more inhibition) was 82%. The parasite growth, % of control (lower = inhibition) in experiment [6] came out at 59.1%. Also, the growth, % of control in experiment [7] was found to be 94.1%.
In the case of `C[C@@H]1O[C@@H](O[C@H]2C[C@@H](O)[C@]3(CO)[C@@H]4C(CC[C@]3(O)C2)[C@@]2(O)CC[C@H](C3=CC(=O)OC3)[C@@]2(C)C[C@H]4O)[C@H](O)[C@H](O)[C@H]1O` (stereo partly specified), in [8], the Potency is 11.2 µM (active).
As for `COc1ccc2[nH]cc(CCN(C)C)c2c1`, the compound was classed as inactive in experiment [3]. For the same compound, in experiment [9], the Potency result is “inactive”.
In experiment [4], `Cc1ncc(C[n+]2csc(CCO)c2C)c(=O)[nH]1` had a parasite growth, % of DMSO control of 96.7%. In addition, the parasite growth remaining, % of DMSO control (lower = more inhibition) in experiment [5] was 104%. The parasite growth, % of control (lower = inhibition) in experiment [6] was determined as 113%. In [7], this compound registered a growth, % of control of 73.2%.
In the case of `N[C@H](CCCCCP(=O)(O)O)C(=O)O`, the Potency result in experiment [2], in [8] and in experiment [9] was “inactive” each time.
`CN1Cc2ccccc2[C@@H]2c3cccc4[nH]cc(c34)C[C@H]21`: the compound was classed as inactive in experiment [1].
Turning to `CC(C)[C@@]1(NC(=O)[C@H]2CC3c4cccc5[nH]cc(c45)C[C@H]3N(C)C2)O[C@@]2(O)C3CCCN3C(=O)[C@@H](Cc3ccccc3)N2C1=O` (stereo partly specified), the Potency entry in experiment [10] and in experiment [11] was “inactive” each time. The Potency is 2.24 µM (active) in experiment [12]; 6.75 µM (active) in [13]; 0.953 µM (active) in experiment [14]; 0.849 µM (active) in [15]; 3.01 µM (active) in experiment [16]; 0.447 µM (active) in experiment [17]. The Potency in experiment [18] was 1.51 µM (active); in [19], 3.16 µM (active); in [20] it was 0.953 µM (active).
On to `CCN1C[C@]2(COC)[C@H](O)C[C@H](OC)[C@]34C1C([C@H](OC)[C@H]23)[C@]1(OC(C)=O)C2[C@@H](OC(=O)c3ccccc3)C(O)(C[C@H]24)[C@@H](OC)[C@@H]1O`, for which the Potency entry in experiment [10], in experiment [11], in experiment [12] and in [19] was “inactive” each time.
`O=C(O)c1ccccc1-c1c2cc(Br)c(=O)cc-2oc2[c]([Hg])c(O)c(Br)cc12`: the Potency entry in experiment [11], in [13], in experiment [14], in experiment [15], in [16] and in experiment [17] was “inactive” each time. Besides, the Potency entry in experiment [18] and in [20] was “inactive” each time.

Source of the values: PubChem BioAssay (NCATS).
